Hits are enriched below; roughly 3.9% of the tested compounds scored in any of these assays.
TWEAK-Fn14 inh: inhibitors of TWEAK-Fn14 signaling, primary screen, luciferase reporter cells, uHTS. inhibition, % at 10 µM. 360,000 compounds, 2% hits. TWEAK-stimulated Fn14 reporter cells, luciferase luminescence, 8 h; in the data active = inhibition above about 50%
C8 TRAIL sens: viability loss with TRAIL in NB7+C8 cells, primary screen, TRAIL sensitizer project, cell-based, ATPlite luminescence; inhibition (viability loss, TRAIL sensitization), % at 10 µM; 360,000 compounds, 1% hits;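 active = compounds causing at least 50% loss of cell viability in the single-dose screen, relative to plate controls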
TROY signal inh: inhibitors of TROY-driven NF-kB signaling, primary screen, Q293 LMP1-TROYcd cells, NF-kB luciferase, uHTS. Q293 LMP1-TROYcd NF-kB luciferase reporter, 4 h. inhibition, % at 10 µM. 360,000 compounds, 0.98% hits;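 active = compounds whose plate-normalised and pattern-corrected inhibition of the luciferase reporter signal at the single screening dose is 50% or more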
aSyn 5UTR inh: MLPCN primary screen, SNCA 5' untranslated region; inhibition, % (tested at 7.5 µM); alpha-synuclein 5'UTR reporter, inhibitor activity; AID 1813, 2009; 300,000 compounds, 0.82% hits; in the data active = inhibition above about 60%;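 note: H4 neuroglioblastoma cells stably carrying SNCA 5'UTR luciferase fusion; 0% = DMSO wells and 100% = positive control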
HSP90 inh: HSP90 inhibitors, primary screen, cell lysate, luminescence | Heat shock protein HSP 90 (rabbit reticulocyte lysate; luciferase refolding) | Rabbit reticulocyte lysate, luciferase refolding luminescence, 3 h | inhibition, % at 5.6 µM | 290,000 compounds, 0.91% hits;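 active = inhibition above the screen-wide mean plus 3 SD, computed separately per campaign, cut at about 16% in these data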;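 note: 0% = DMSO wells and 100% = 60 µM geldanamycin wells; inhibitors lower the luminescence because luciferase stays unfolded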
HIF-2a block: HIF-2a reporter inhibitors, primary screen, luminescence, 786-0 RCC cells | 786-0 RCC cells HIF-2a reporter, luciferase luminescence, overnight | inhibition, % at 18.8 µM | 360,000 compounds, 0.72% hits | AID 624352, 2012;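 active = inhibition of the luminescence signal of 40% or more relative to plate controls, in a single-dose primary screen at 18.75 µM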
Active calls of the source: *; nt = not tested or not shown.

SMILES | TWEAK-Fn14 inh | C8 TRAIL sens | TROY signal inh | aSyn 5UTR inh | HSP90 inh | HIF-2a block
NS(=O)(=O)c1ccc(CCNc2ccn3nc(-c4cccc(C(F)(F)F)c4)cc3n2)cc1 | 80* | 9 | 66* | nt | nt | -87
Cc1onc(-c2ccccc2Cl)c1C(=O)N1CCN(c2ccccc2)CC1 | -8 | -7 | 3 | 5 | -1 | 26
COCc1nn2c(N)c(-c3ccccc3)cnc2c1-c1ccccc1 | -9 | 51* | -12 | -106 | -2 | -224
O=C(CCc1ccc(Oc2cc([N+](=O)[O-])cc([N+](=O)[O-])c2)cc1)Nc1cccc(Cl)c1 | 59* | -5 | 29 | 21 | 0 | 9
Cc1nc(N2CCN(C(=O)COc3ccccc3)CC2)c2c(C)c(C)sc2n1 | 50* | 14 | 39 | 36 | 2 | 27
Cc1ccc2oc(-c3ccc(NC(=O)c4cccnc4)cc3)nc2c1 | 56* | 19 | 13 | -162 | -5 | -287
C/C(=N\NC(=O)c1ccccc1NC(=O)c1ccc(Cl)cc1)c1ccncc1 | 0 | 94* | 18 | 28 | 52* | 38
CCOC(=O)c1ccc(N2N=C(C)/C(=C/C=C/c3ccco3)C2=O)cc1 | 18 | -4 | 5 | -11 | 1 | -4
O=C(Nc1ccc(OCC(F)(F)C(F)F)c(C(F)(F)F)c1)c1ccccc1 | 14 | 35 | 43 | -101 | -1 | -124
COc1cc(/C=N/NC(=O)c2ccc(F)cc2)ccc1OC(=O)c1ccco1 | -44 | 3 | -26 | -21 | -2 | -22
CC1(C)CC[C@]2(C(=O)n3ccnc3)CC[C@]3(C)[C@H](C(=O)C=C4[C@@]5(C)C=C(C#N)C(=O)C(C)(C)[C@@H]5CC[C@]43C)[C@@H]2C1 | 106* | 88* | 75* | nt | nt | 90*
CCN(c1ccccc1)S(=O)(=O)c1ccc(C(=O)N2CCN(c3ccccc3F)CC2)cc1 | -12 | 28 | 3 | nt | nt | 8
O=[N+]([O-])c1ccccc1OCCOCCOc1cccc2cccnc12 | 75* | -12 | 87* | -19 | -7 | -3
CC(C)CCn1c(Sc2nc3ccccc3o2)nc2c1c(=O)[nH]c(=O)n2C | 67* | -11 | -29 | -46 | 1 | -34
CC(OC(=O)CCCc1nc2ccccc2s1)C(=O)NC(N)=O (configuration not stated) | 18 | -8 | 14 | 10 | -1 | 8
CC(C)C[C@H]1CN(CCCC[C@@H]2CNC(=O)C(=O)N2CCc2ccccc2)C(=O)C(=O)N1CCc1ccccc1 | 13 | -1 | -5 | nt | nt | 5
Cn1cccc1Cc1nnc(SCC(=O)N2CCc3ccccc32)n1-c1ccc(F)cc1 | 57* | -2 | 10 | 24 | -5 | 4
O=C(N/N=C/c1cn(-c2ccccc2)nc1-c1ccc(F)cc1)c1ccc(Br)o1 | 53* | 25 | 13 | -16 | 0 | -84
COc1ccc(C2=NC(c3ccccc3)CO2)cc1 (configuration not stated) | nt | nt | nt | -118 | 16* | nt
O=C(COC(=O)c1ccc(F)cc1F)Nc1cc(S(=O)(=O)N2CCOCC2)ccc1Cl | -8 | -16 | -6 | nt | nt | 9
O=C(NCC(F)(F)F)c1cc2c(c(-c3cccc(-c4ccccc4F)c3)n1)[C@@H](CCO)N(C(=O)CC1CC1)C2 | -9 | 15 | 13 | nt | nt | -20
CCCS(=O)(=O)NC(=O)C1(C)CCCN(C(=O)c2cncc(Br)c2)C1 (configuration not stated) | 16 | -7 | 5 | nt | nt | 5
Nc1nc(Nc2ccccc2)nc(NCc2ccco2)c1[N+](=O)[O-] | 15 | -3 | -1 | 38 | -1 | -57
CCCCCCn1c2c(c(=N)c3c1CCC3)CCC2 | 28 | 29 | 59* | 67* | 1 | -4
O=C(Nc1ccc2c(c1)CCC2)c1cc(S(=O)(=O)Nc2ccc(F)cc2)c(Cl)cc1Cl | 52* | 8 | 37 | -33 | -2 | -43
CC(C)Cc1ccc(C(C)CC2=CCC(CN(C)C)C2=O)cc1 (configuration not stated) | 15 | 91* | 1 | nt | nt | -9
CC(Nc1nc(-c2ccc(F)cc2)cs1)c1nc2cc(Cl)c(Cl)cc2n1CCOCCO (configuration not stated) | 51* | 15 | 17 | -36 | nt | 3

Assay outcomes (PubChem)
